From PubChem BioAssay
Activity calls are given as the source filed them.

Legend:
[1] = optical density shifts of acrAB sulA E. coli – strain DRC41, OD650, 48 h, E. coli filamentation inducer project, primary screen (AID 1152); conditions: higher = more signal, called active from +8 up or from −8 down;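 note: E. coli MC1000 strain DRC41 lacking acrAB efflux pump and sulA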
[2] = probe aLefty1 binding on compound microarray – biochemical, small-molecule microarray, 635/667 nm fluorescence, primary screen (AID 1153); conditions: higher = more signal;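 note: score merges spot fluorescence with signal-to-noise ratio from the scanned slide images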
[3] = plasmodial surface anion channel blockers, osmotic lysis – cell-based, P. falciparum Indochina, OD700, 1 h, primary screen (AID 1154); conditions: P. falciparum Indochina infected RBC osmotic lysis, higher = more signal, called active from +8 up or from −8 down
[4] = plasmodial surface anion channel blockers, osmotic lysis – cell-based, P. falciparum Indochina, OD700, 2 h, primary screen (AID 1155);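 note: lysis reports solute entry through the parasite surface anion channel PSAC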; conditions: P. falciparum Indochina infected erythrocytes, higher = more signal, called active from +8 up or from −8 down
[5] = changes in parasitized red cell lysis, either direction – P. falciparum Indochina, OD700, 3 h, PSAC antagonist project, primary screen (AID 1156); conditions: P. falciparum-infected erythrocytes, osmotic lysis, higher = more signal, called active from +8 up or from −8 down
[6] = plasmodial surface anion channel blockers, osmotic lysis – cell-based, P. falciparum Indochina, OD700, 18 h, primary screen (AID 1157); conditions: P. falciparum Indochina infected erythrocytes, osmotic lysis OD700, 18 h; higher = more signal, called active from +8 up or from −8 down
[7] = S6 kinase pathway phospho-S6 level changes – cell-based, A549, cytoblot, luminescence, serum-stimulated, primary screen (AID 1158); conditions: 5 h, higher = more signal;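 note: serum-stimulated A549 lung adenocarcinoma cells; signal is phosphorylated S6 detected by cytoblot immunostaining with HRP secondary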
[8] = biological target: NADPH oxidase 2 (Homo sapiens) (UniProt P04839); assay: compounds shifting NOX2 Amplex Red fluorescence – cell-based, HEK293-NOX2, PMA-stimulated, NOX inhibitor project, primary screen (AID 1159); conditions: 45 min, higher = more signal, called active from +8 up or from −8 down; note: test concentration not given here
[9] = biological target: NADPH oxidase 4 (Homo sapiens) (UniProt Q9NPH5); assay: compounds shifting NOX4 Amplex Red fluorescence – cell-based, HEK293-NOX4, tetracycline-induced, NOX inhibitor project, primary screen (AID 1160); conditions: HEK293-NOX4, Amplex Red H2O2 fluorescence, 45 min; higher = more signal, called active from +8 up or from −8 down
[10] = biological target: NADPH oxidase 5 (Homo sapiens) (UniProt Q96PH1); assay: compounds shifting NOX5 Amplex Red fluorescence – cell-based, HEK293-NOX5, NOX inhibitor project, primary screen (AID 1161); conditions: HEK293-NOX5, ionomycin, 45 min, higher = more signal
[11] = compound effects on lung adenocarcinoma cell viability – A549, calcein-AM fluorescence, 48 h, basal, profiling panel (AID 1162); conditions: higher = more signal; note: test concentration not given here
[12] = compound effects on differentiated 3T3-L1 adipocyte viability – cell-based, 3T3-L1 adipocytes, calcein-AM fluorescence, 48 h, basal, profiling panel (AID 1163); conditions: 3T3-L1 adipocytes viability, higher = more signal; note: test concentration not given here
[13] = compound effects on hepatocellular carcinoma cell viability – HepG2, calcein-AM fluorescence, 48 h, basal, profiling panel (AID 1164); conditions: higher = more signal; note: test concentration not given here
[14] = compound effects on multiple myeloma cell viability – MM1S, calcein-AM fluorescence, 48 h, basal, profiling panel (AID 1165); conditions: higher = more signal; note: test concentration not given here
[15] = calcein-AM signal in unstimulated myeloma cells – cell-based, calcein-AM fluorescence, 48 h, PK04 Diversity Set, profiling panel (AID 1166); conditions: RPMI8226 myeloma viability, higher = more signal;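 note: cells grown under basal conditions without added stimulus; test concentration not given here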
[16] = JC-1 mitochondrial signal, unstimulated HepG2 cells – cell-based, JC-1 fluorescence, 24 h, 100 nL compound, profiling panel (AID 1167); conditions: HepG2 mitochondrial potential, higher = more signal; note: test concentration not given here
[17] = JC-1 mitochondrial signal, unstimulated adipocytes – cell-based, JC-1 fluorescence, 3T3-L1 adipocytes, 24 h, 100 nL compound, profiling panel (AID 1168); conditions: JC-1 mitochondrial fluorescence, higher = more signal, called active from +8 up or from −8 down; note: test concentration not given here
[18] = JC-1 mitochondrial signal, unstimulated myeloma cells – cell-based, JC-1 fluorescence, RPMI8226, 24 h, 100 nL compound, profiling panel (AID 1169); conditions: JC-1 mitochondrial potential fluorescence, higher = more signal; note: test concentration not given here
[19] = JC-1 mitochondrial signal, unstimulated MM1S myeloma – cell-based, JC-1 fluorescence, 24 h, 100 nL compound, profiling panel (AID 1170); conditions: MM1S mitochondrial potential, higher = more signal; note: test concentration not given here
[20] = resazurin metabolic signal in A549 cells – cell-based, resazurin fluorescence, 24 h, PK04 Diversity Set, profiling panel (AID 1171); conditions: A549 viability, higher = more signal, called active from +8 up or from −8 down; note: test concentration not given here

Sequence of NADPH oxidase 5 (Homo sapiens) (Q96PH1 whole entry, looked up): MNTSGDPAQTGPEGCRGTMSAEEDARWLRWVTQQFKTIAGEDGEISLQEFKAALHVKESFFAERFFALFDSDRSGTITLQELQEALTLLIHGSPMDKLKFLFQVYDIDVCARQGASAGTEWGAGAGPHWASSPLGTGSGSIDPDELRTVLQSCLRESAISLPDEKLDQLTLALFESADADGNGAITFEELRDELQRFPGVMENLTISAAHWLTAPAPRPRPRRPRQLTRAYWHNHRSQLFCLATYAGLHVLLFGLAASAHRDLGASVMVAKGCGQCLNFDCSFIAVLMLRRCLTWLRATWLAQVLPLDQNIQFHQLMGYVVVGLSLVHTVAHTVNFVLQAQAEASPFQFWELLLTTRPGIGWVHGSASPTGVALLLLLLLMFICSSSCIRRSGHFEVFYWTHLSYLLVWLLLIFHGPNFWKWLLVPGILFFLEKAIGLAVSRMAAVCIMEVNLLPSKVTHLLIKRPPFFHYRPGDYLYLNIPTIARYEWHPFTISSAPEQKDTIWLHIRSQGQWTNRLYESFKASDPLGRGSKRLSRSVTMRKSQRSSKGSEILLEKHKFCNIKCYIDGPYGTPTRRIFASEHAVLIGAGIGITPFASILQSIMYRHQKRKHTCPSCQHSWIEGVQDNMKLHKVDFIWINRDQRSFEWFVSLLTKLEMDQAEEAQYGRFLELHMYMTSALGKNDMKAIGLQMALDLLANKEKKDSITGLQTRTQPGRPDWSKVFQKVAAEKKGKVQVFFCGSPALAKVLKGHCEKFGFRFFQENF
Sequence of NADPH oxidase 4 (Homo sapiens) (Q9NPH5 whole entry, looked up): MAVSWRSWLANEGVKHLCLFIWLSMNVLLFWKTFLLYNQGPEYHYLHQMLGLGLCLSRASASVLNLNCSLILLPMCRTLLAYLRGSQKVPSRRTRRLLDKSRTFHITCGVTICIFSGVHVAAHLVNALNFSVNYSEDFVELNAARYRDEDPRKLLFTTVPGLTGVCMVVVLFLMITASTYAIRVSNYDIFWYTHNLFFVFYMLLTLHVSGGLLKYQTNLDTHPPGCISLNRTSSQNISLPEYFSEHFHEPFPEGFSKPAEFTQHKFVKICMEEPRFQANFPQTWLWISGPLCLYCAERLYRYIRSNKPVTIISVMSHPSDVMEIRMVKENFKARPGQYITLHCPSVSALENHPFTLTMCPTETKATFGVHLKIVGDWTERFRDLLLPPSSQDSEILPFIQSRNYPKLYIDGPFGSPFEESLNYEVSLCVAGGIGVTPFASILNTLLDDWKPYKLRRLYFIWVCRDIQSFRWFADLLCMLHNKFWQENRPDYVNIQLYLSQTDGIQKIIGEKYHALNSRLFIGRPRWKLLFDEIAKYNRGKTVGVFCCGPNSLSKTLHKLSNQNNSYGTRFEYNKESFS
Sequence of NADPH oxidase 2 (Homo sapiens) (P04839 whole entry, looked up): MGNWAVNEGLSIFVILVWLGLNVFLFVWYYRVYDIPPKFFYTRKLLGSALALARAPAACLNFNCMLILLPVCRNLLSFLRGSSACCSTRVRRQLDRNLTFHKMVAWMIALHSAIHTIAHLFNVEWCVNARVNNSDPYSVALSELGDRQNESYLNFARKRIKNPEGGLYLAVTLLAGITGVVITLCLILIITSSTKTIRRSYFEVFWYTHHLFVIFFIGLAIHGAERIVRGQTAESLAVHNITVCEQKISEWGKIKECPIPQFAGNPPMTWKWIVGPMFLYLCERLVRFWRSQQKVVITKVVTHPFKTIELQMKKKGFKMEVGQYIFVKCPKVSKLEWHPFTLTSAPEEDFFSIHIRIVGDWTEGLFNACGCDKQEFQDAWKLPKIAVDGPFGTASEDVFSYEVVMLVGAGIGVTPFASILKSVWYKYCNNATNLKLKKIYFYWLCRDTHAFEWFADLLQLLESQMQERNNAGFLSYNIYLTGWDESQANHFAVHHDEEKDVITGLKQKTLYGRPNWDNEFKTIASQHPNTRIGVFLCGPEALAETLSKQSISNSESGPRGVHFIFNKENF

Row | Structure (SMILES) | z-score [1] | composite z-score [2] | z-score [3] | z-score [4] | z-score [5] | z-score [6] | z-score [7] | z-score [8] | z-score [9] | z-score [10] | z-score [11] | z-score [12] | z-score [13] | z-score [14] | z-score [15] | z-score [16] | z-score [17] | z-score [18] | z-score [19] | z-score [20]
1 | C[C@H](c1ccccc1)N1C(=O)[C@H]2[C@H]3[C@H](O)[C@H](O)CC(=O)[C@@H]3CC[C@H]2C1=O | -0.228 (inactive) | 0.173 | 0.12 (inactive) | 0.321 (inactive) | 0.151 (inactive) | -0.12 (inactive) | -0.448 | 0.292 (inactive) | -0.112 (inactive) | -0.092 | -0.311 | -0.0863 | -0.254 | -0.0752 | 0.299 | 0.032 | -0.239 (inactive) | -0.0521 | 0.25 | -0.164 (inactive)
2 | CCOC(=O)C[C@H]1[C@H](OC(=O)c2cc3ccccc3oc2=O)[C@@H](NC(=O)c2ccc3ccccc3n2)c2cc(OCCCO)ccc2N1C(=O)c1ccccc1 | 0.571 (inactive) | 0.0793 | 1.31 (inactive) | -0.639 (inactive) | 0.628 (inactive) | -1.83 (inactive) | 0.63 | -0.253 (inactive) | -0.654 (inactive) | 0.86 | 0.321 | 2.22 | 0.11 | 0.204 | -0.785 | -0.187 | -0.408 (inactive) | -0.264 | -0.0996 | -0.881 (inactive)
3 | COC(=O)[C@H]1COC(c2ccc(OCCCO)cc2)=N1 | -0.13 (inactive) | 0.245 | 22.4 (active) | 5.33 (inactive) | 0.0031 (inactive) | 0.642 (inactive) | -0.0797 | -0.257 (inactive) | 0.172 (inactive) | -0.663 | -0.283 | 0.568 | -0.344 | 0.0072 | -0.231 | -0.371 | 0.203 (inactive) | -0.16 | 1.23 | 0.0759 (inactive)
4 | C[N+](C)(C)CCCCCCNC(=O)[C@@H]1C[C@@H]2C(=O)N3CCC[C@H]3C(=O)N2[C@@H]1c1cccc(OCCO)c1 | 0.733 (inactive) | 0.388 | 5.3 (inactive) | 0.679 (inactive) | 1.45 (inactive) | 0.277 (inactive) | 0.0239 | 0.15 (inactive) | 0.982 (inactive) | 1.49 | -0.465 | -0.0317 | -1.92 | 0.826 | 0.844 | -1.08 | 0.217 (inactive) | -0.00411 | -1.03 | 1.12 (inactive)
5 | C[C@@H]1CCC2C(=O)N(Cc3ccccc3)C[C@@H](O)CN2[C@H]1c1ccc(Br)cc1 (stereo not given in full) | -0.732 (inactive) | -0.0573 | 0.167 (inactive) | -0.875 (inactive) | -0.75 (inactive) | -0.567 (inactive) | 0.805 | 0.615 (inactive) | -0.146 (inactive) | -0.836 | 0.247 | 0.13 | 0.229 | 0.314 | 0.447 | 0.687 | 0.303 (inactive) | -0.878 | 1.35 | 0.269 (inactive)
6 | CCc1cc2c(nc1CC)CCN(CCC(C)=NO[C@@H](C)c1cc(-c3c(C)cc(C)cc3C)no1)C2 | 0.187 (inactive) | -0.192 | 4.75 (inactive) | 0.445 (inactive) | 1.41 (inactive) | 0.514 (inactive) | 0.549 | -2.21 (inactive) | -0.321 (inactive) | -2.75 | 1.9 | 0.704 | 1.48 | -2.96 | -1.59 | 5.47 | 0.0344 (inactive) | 0.0876 | -0.769 | 0.323 (inactive)
7 | CC(C)(C)N1C(=O)[C@H]2[C@H]3[C@H](O)[C@H](O)CC(=NO[C@@H]4O[C@H](CO)[C@@H](O)[C@H](O)[C@H]4O)[C@@H]3CC[C@H]2C1=O | 0.383 (inactive) | -0.147 | 1.13 (inactive) | 0.0656 (inactive) | -0.689 (inactive) | 0.106 (inactive) | -0.345 | 1.01 (inactive) | -0.022 (inactive) | -2.07 | -0.504 | 0.346 | 0.302 | -0.739 | -0.666 | -2.11 | -0.404 (inactive) | -0.018 | -1.03 | -0.461 (inactive)
8 | C[C@@H]1C=CCC(=O)OC[C@H](C)C(=O)OC[C@H]2O[C@H]1C=C[C@H]2O | 0.0366 (inactive) | -0.15 | 1.17 (inactive) | 0.714 (inactive) | 0.0284 (inactive) | 0.254 (inactive) | 1.68 | -0.648 (inactive) | -2.12 (inactive) | -0.384 | 0.145 | -0.261 | -0.139 | -1.42 | -0.595 | 0.482 | 0.36 (inactive) | -0.103 | -0.314 | 0.172 (inactive)
9 | O=C1[C@H]2[C@H]3[C@H](O)[C@H](O)CC(=NO[C@@H]4O[C@H](CO)[C@@H](O)[C@H](O)[C@H]4O)[C@H]3CC[C@H]2C(=O)N1Cc1ccc2c(c1)OCO2 | 0.614 (inactive) | 0.122 | 15.5 (active) | 2.09 (inactive) | 0.0435 (inactive) | 1.04 (inactive) | -0.438 | -2.58 (inactive) | 0.514 (inactive) | 1.55 | 1.26 | -1 | -0.254 | -0.19 | 0.0119 | -0.102 | 0.48 (inactive) | -0.0781 | -1.13 | 0.443 (inactive)
